Rows were chosen to be rich in hits. Some 19% of all compounds tested hit in one or more screens of this group.
Shiga inhibitor – A qHTS for Small Molecule Inhibitors of Shiga Toxin; Vero cells, Shiga toxin protein synthesis inhibition reporter; inhibition, % at 38.7 µM; actives 9.2% (n = 290,000); in the data active = inhibition mostly above about 28%, no sharp cut-off; inactive = mostly below about 43%
AMA1 RON2 block – qHTS for Inhibitors of AMA1-RON; Towards Development of Antimalarial Drug Lead: Primary Screen; Plasmodium falciparum AMA1 (3D7) - RON2 peptide interaction; AlphaScreen AMA1-biotinylated RON2 peptide binding; Potency, µM (highest dose often 58.2 µM), hits mostly inhibitors; actives 0.2% (n = 360,000); AID 720542, 2013; note: nearly all actives have a fitted effect of over 45% in size
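AMA1 (3D7) with his tag at 25 nM final met compounds first, then biotinylated RON2 peptide at 25 nM; detection used donor plus acceptor beads, 10 µg/mL apiece, read by AlphaScreen after 30 min at room temperature.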
Pf growth 48h – Primary qHTS for delayed death inhibitors of the malarial parasite plastid, 48 hour incubation | P. falciparum luciferase growth in erythrocytes, 48 h | AID 504832, 2011 | actives 5.9% (n = 310,000) | Potency, µM (top dose mostly 28.7 µM), hits mostly inhibitors
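Firefly luciferase activity from engineered P. falciparum reports growth; inhibitors lower the luminescent signal. Cultures contained 2% hematocrit erythrocytes at 0.1% final parasitemia.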
SARS PLpro yeast – qHTS of Yeast-based Assay for SARS-CoV PLP. actives 0.19% (n = 330,000). AID 485353, 2010. S. cerevisiae expressing SARS-CoV PLpro, growth rescue. Potency, µM (highest dose often 32.9 µM), hits mostly activators; calls by dose curve; note: nearly all actives have a fitted effect of over 55% in size
Cycloheximide cs – Cycloheximide Counterscreen for Small Molecule Inhibitors of Shiga Toxin; cell reporter, cycloheximide protein synthesis inhibition counterscreen; max response, %; actives 12% (n = 300,000); in the data active = max response mostly above about 13%, no sharp cut-off; inactive = mostly below about 14%; note: read at 38.3 µM for the half of the compounds with a filed dose
Pf growth 96h – Primary qHTS for delayed death inhibitors of the malarial parasite plastid, 96 hour incubation; actives 6.9% (n = 320,000); Potency, µM (series often up to 28.7 µM), actives largely listed as inhibitors; P. falciparum luciferase reporter growth, 96 h; AID 504834, 2011
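Readout is luminescence from an integrated firefly luciferase in P. falciparum. Red cells, 2% hematocrit and 0.05% parasitemia final, were cultured with compound through two parasite generations (96 hours) at 37 C, 5% CO2.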
Hits are given with their value; – = inactive; ? = inconclusive; · = no result given; [ ] = remark or other dose. Unless noted, calls come from the whole dose curve; as a rule, active = well fitted curve in the direction sought with a large enough effect; inconclusive = small, poorly fitted or top-dose-only effect, or another doubt; inactive = no such curve, though single readings can be large; an effect the other way counts as inactive or inconclusive.

SMILES	Shiga inhibitor	AMA1 RON2 block	Pf growth 48h	SARS PLpro yeast	Cycloheximide cs	Pf growth 96h
CS(=O)(=O)N1CCN(c2ccccc2NC(=O)c2cc3ccccc3o2)CC1	–	–	?	–	–	–
Cc1nc(Nc2nc3ccccc3o2)nc2c1CCC2	–	–	–	–	30.3	–
O=C(NNC(=O)c1cc(-c2ccccc2)nc2ccccc12)Nc1cccc(Cl)c1	–	–	–	–	–	·
Oc1cc2c(cc1CN1CCN(c3ccccc3F)CC1)OCO2	–	?	9.28µM	–	–	?
COc1cccc(-c2nn(C)c3sc(C(=O)N4CCN(c5ccccn5)CC4)cc23)c1	–	?	?	–	–	?
Cc1ccc(S(=O)(=O)N2CCCCC2)cc1NC(=O)c1ccc(Cl)nc1	·	–	?	–	·	?
CCOC(=O)C1(c2ccccc2)CCN(CCC(=O)Nc2ccc(C(=O)OC)cc2)CC1	·	–	5.2µM	–	·	9.3µM
COc1ccc(CN2C(=O)CCC2(C)c2nnnn2C2CCCCC2)cc1 (stereo not given)	·	–	·	·	·	·
COc1ccccc1N=c1oc2cc(O)ccc2cc1C(N)=O	–	–	–	–	14	–
O=C(c1ccc(S(=O)(=O)c2cccc(Cl)c2)c([N+](=O)[O-])c1)N1CCN(Cc2ccccc2)CC1	–	–	?	–	–	?
COC(=O)c1ccc2c(=O)sc(N3CCC(C(N)=O)CC3)nc2c1	–	–	–	–	–	–
COc1ccc(Cl)cc1-c1cc(C(=O)Nc2ccc(C(C)(C)C)cc2)[nH]n1	·	–	·	·	·	·
COc1ccc(CCNC(=O)c2cnc(C)cn2)cc1	–	–	?	–	–	?
COc1ccc(/C=C2\CC/C(=C\c3ccc(OC)cc3OC)C2=O)c(OC)c1	60	–	?	–	26	?
Cc1c(CN2CCC(CO)(CC3CCCCO3)CC2)cnn1C (stereo not given)	–	–	–	–	–	–
O=C(CSc1nnc(-c2ccco2)o1)c1ccccc1	–	–	?	–	32.9	?
CC[C@@H]1Cc2[nH][nH]c(=O)c2[C@H](c2ccc(Cl)cc2)O1	·	–	·	·	·	·
O=C(C1CCC(CNS(=O)(=O)c2cccc3cccnc23)CC1)N1CCCC1 (stereo not given)	–	–	–	–	–	13.1µM
CCC(C)NS(=O)(=O)c1ccc(S(=O)(=O)Nc2cc3c(cc2C(C)=O)OCO3)cc1 (stereo not given)	–	–	–	–	–	9.3µM
c1ccc2c(c1)oc1c(Nc3ccc(CN4CCOCC4)cc3)ncnc12	105.7	–	–	–	92.3	?
O=C(Nc1cc(=O)c2ccccc2o1)N1CCOCC1	–	–	?	–	–	–
O=C(O)CSc1nnc(NC(=O)CN2CCOCC2)s1	–	–	–	–	–	–
Cc1ccc(C(=O)NC(=O)CSc2ncccc2C(=O)O)cc1	–	–	–	–	–	–
O=C(N/C(=C/c1ccc(Br)cc1)C(=O)N1CCCCC1)c1ccccc1F	–	–	?	–	–	–
COc1ccc(OCc2cc(C(=O)N(C)C3CCOC3)no2)c(Cl)c1 (stereo not given)	–	–	–	–	27	–
SMILES	Shiga inhibitor	AMA1 RON2 block	Pf growth 48h	SARS PLpro yeast	Cycloheximide cs	Pf growth 96h
CCCS(=O)(=O)NC(=O)C1(C)CCCN(C(=O)c2cc(OC)c(OC)c(OC)c2)C1 (stereo not given)	·	–	·	·	·	·
O=C(Nc1nnc(S(=O)(=O)N2CCOCC2)s1)c1ccccc1F	–	–	–	–	17	–
COc1cc(/C=C(\C#N)C(=O)Nc2nnc(C(F)(F)F)s2)ccc1OCc1ccc(C(F)(F)F)cc1C(F)(F)F	–	·	·	·	–	·
O=C(CN1CCN(S(=O)(=O)c2ccccc2)CC1)NC(=O)NCc1ccco1	–	–	–	–	–	–
COc1ccc(NC(=S)NNC(=O)COc2ccc(Cl)cc2Cl)cc1	–	–	–	–	–	–
CCC(=O)OCC(=O)[C@@]1(OC(=O)CC)[C@H](C)C[C@@H]2[C@@H]3[C@H]([C@@H](O)C[C@@]21C)[C@]1(C)C=CC(=O)C=C1C[C@@H]3Cl	·	·	2.56µM	·	·	4.05µM
CCOc1ccccc1N(CC(=O)NCCSCc1ccco1)S(=O)(=O)c1ccccc1	–	–	8.28µM	–	–	–
Cc1cccc(NC(=O)Cc2noc3ccccc23)c1C	34	–	–	–	–	–
CCOc1ccc(NS(=O)(=O)c2ccc(C(=O)N(C)CCc3ccc(OC)c(OC)c3)cc2)cc1	–	–	–	–	–	–
CCO[C@@H]1OC(C(=O)NC2CC2)=C[C@H](c2ccccc2)[C@H]1CCCO	–	–	–	–	–	–
CCOc1ccc(OCc2ccc(C(=O)Nc3ccc(Cl)cn3)o2)cc1	34	–	–	–	–	–
Cc1sc2nc(C)n(/N=C/c3ccccc3)c(=O)c2c1C	–	–	–	–	–	·
Cn1c(N)c(C(=O)CSc2nnc(NC3CCCCC3)s2)c(=O)n(C)c1=O	·	–	?	–	·	1.3µM
O=C(NC1CCCCC1)c1c(O)nc2sccn2c1=O	·	–	10µM	–	·	10µM
CCN(CC)CCCN(Cc1cc2ccc(C)c(C)c2[nH]c1=O)C(=O)NC1CCCCC1	–	–	?	–	–	9.28µM
C#CCNC(=O)C1=C[C@@H](c2cn(C(C)=O)c3ccccc23)C[C@@H](OCc2ccc(CO)cc2)O1	–	–	8.3µM	–	–	6.6µM
O=C(Nc1nc(-c2ccccc2)cs1)c1ccc(N2CCOCC2)c([N+](=O)[O-])c1	–	?	?	–	–	–
Cc1cn2c(N)c(C=C3C=C(Cl)C(=O)C(Cl)=C3)c(=O)nc2s1	–	–	–	–	–	–
CCOc1cc(/C=C(\CC(=O)O)c2nc3ccccc3s2)ccc1OC	–	–	?	–	–	–
CC(=O)NNC(=O)c1csc(-c2csc(C)n2)n1	–	–	–	–	–	–
Cc1cccc(N(CC(=O)NC(C)C)C(=O)CCC(=O)Nc2nccs2)c1	–	–	9.3µM	–	–	?
Cn1cccc1Cc1nnc(SCC(=O)Nc2cccc(F)c2)n1-c1ccc(F)cc1	–	–	?	–	–	?
COc1ccc(C2=NN(C(=O)CCC(=O)O)C(c3ccc(OC)c(OC)c3)C2)cc1 (stereo not given)	–	–	–	–	–	12µM
COc1ccc(/C=C2/SC(=S)N(CCC(=O)N3CCN(C)CC3)C2=O)cc1	–	–	?	–	–	–
O=C(Cc1ccc(S(=O)(=O)N2CCCC2)s1)Nc1nc2c(s1)CCCC2	46.0	–	?	–	28.2	–[5.75 µM]
CCN1CCN(C(=O)C(N)Cc2ccccc2)CC1 (stereo not given)	–	–	–	–	–	–
COc1ccc(-c2nc(C#N)c(NCCCn3ccnc3)o2)cc1OC	–	–	?	–	–	·
C#CCOC(=O)CN1C(=O)c2cccc3cccc(c23)C1=O	–	–	–	–	18	?
N#Cc1c(NC(=O)c2cnccn2)sc2c1CCCC2	75	–	–	–	66	–

Screening results (PubChem)
